Compound activity deposited in PubChem BioAssay by National Center for Advancing Translational Sciences (NCATS).
This is a sample that favours compounds with a hit; in the whole collection about 21% have one here.
D3 antag: D3 dopamine receptor (human) antagonism; actives 2.5% (n = 360,000); P35462; D3R cells, DiscoveRx beta-arrestin luminescence, antagonist mode; hits give low values; max response, negative = inhibition, %; in the data active = max response below about -50%; inconclusive = no clear call, values can overlap the other calls; note: % is set by controls: 0 for no effect and ±100 for the full control effect
Target sequence (P35462 whole entry, looked up): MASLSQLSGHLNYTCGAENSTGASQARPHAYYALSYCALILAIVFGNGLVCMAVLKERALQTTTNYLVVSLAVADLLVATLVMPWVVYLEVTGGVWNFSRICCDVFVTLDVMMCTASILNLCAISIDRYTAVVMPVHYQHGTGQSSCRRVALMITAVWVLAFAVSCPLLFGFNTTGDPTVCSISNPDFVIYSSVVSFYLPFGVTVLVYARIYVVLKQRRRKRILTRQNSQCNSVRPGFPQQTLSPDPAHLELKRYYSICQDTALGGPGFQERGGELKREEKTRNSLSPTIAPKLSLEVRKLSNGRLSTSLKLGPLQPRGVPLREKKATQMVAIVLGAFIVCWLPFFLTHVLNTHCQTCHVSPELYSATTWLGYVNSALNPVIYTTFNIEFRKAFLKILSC
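Cells expressing the human receptor were seeded at 1500 cells/well, incubated overnight at 37 degrees C in 5% CO2, then exposed to library compounds with dopamine controls for 90 minutes at 37 degrees C before luminescent detection.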
D3 ag: activates the human D3 dopamine receptor; P35462; actives 0.58% (n = 410,000); AID 652048; max activation, %; D3R DiscoveRx beta-arrestin cells, luminescence, 90 min; in the data active = max activation above about 30%; note: 0% is about no effect
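Agonist mode: compounds and dopamine controls were applied to plated cells for 90 min at 37 degrees C after an overnight attachment at 1500 cells/well. Luminescent read-out followed 30 - 60 minutes at room temperature with DiscoveRx detection reagent.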
DT40 TDP1 CPT: growth inhibition of DT40 Tdp1-/-;hTDP1 cells with camptothecin (screen for TDP1 inhibitors); Potency, µM (highest dose often 46.2 µM), for the others: at the highest dose activity change, negative = growth inhibition, usual class: inhibitors; actives 12% (n = 420,000); chicken DT40 Tdp1-/-;hTDP1 cells + 20 nM CPT, ATP luminescence, 48 h; AID 686979; note: potency is the fitted concentration of half-maximal effect; % is set by controls: 0 for no effect and ±100 for the full control effect; nearly all actives have a fitted effect of over 55% in size
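Cell growth measured by CellTiter-Glo luminescence after a minimum 48 h, 37 C compound exposure with 20 nM CPT in Tdp1-knockout DT40 cells stably expressing hTDP1, seeded 400/well; qHTS titration format.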
TDP1 cell noCPT: qHTS for Inhibitors of human tyrosyl-DNA phosphodiesterase 1 (TDP1): qHTS in cells in absence of CPT; DT40 Tdp1-/- hTDP1 cells, no CPT, ATP luminescence, 48 h; Potency, µM (highest dose often 46.2 µM), for the others: top-dose activity change, negative = growth inhibition, most hits filed as inhibitors; AID 686978, 2013; actives 15% (n = 420,000); note: potency is the fitted concentration of half-maximal effect; % is set by controls: 0 for no effect and ±100 for the full control effect; nearly all actives have a fitted effect of over 55% in size
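Luminescent ATP content (CellTiter-Glo) served as the growth readout. Knockout chicken DT40 cells expressing human TDP1 were exposed to compounds without camptothecin for a minimum 48 hr at 37 °C.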
ClpP mod: qHTS Assay for Activators of ClpP | purified B. subtilis ClpP, FRET peptide cleavage, 20 min | AID 651965, 2013 | Potency, µM (series often up to 57.5 µM), for the others: at the top dose activity change, negative = active | actives 1.9% (n = 340,000) | ATP-dependent Clp protease proteolytic subunit (Bacillus subtilis (strain 168)), P80244; active = well fitted falling curve with a large enough effect; inconclusive = small, poorly fitted or top-dose-only effect; inactive = no such curve, though single readings can be large or run the other way; note: potency is the fitted concentration of half-maximal effect; the source files actives as falling curves though it sought activators and does not explain the sign; nearly all actives have a fitted effect of over 65% in size
Target sequence (P80244 whole entry, looked up): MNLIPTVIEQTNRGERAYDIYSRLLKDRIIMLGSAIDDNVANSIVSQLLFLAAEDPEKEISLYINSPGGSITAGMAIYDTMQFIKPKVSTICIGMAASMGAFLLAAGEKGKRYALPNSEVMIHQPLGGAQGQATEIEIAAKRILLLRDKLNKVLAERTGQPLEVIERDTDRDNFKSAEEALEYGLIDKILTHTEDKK
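Buffer: 100 mM Tris/HCl pH8, 100 mM KCl, 0.05% low protease BSA, 2.5% glycerol, 0.01% Tween-20. ClpP 10 microg/mL final; 20 min RT; delta FRET normalized to ADEP and DMSO controls.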
IL-1B inflam inh: inhibitors of inflammasome signaling (IL-1 beta secretion). THP-1 LPS/ATP IL-1B secretion, AlphaLISA, 16 h; hits give low values. activity change, % at 57.5 µM. actives 4.7% (n = 360,000); in the data active = activity change below about -50%; inconclusive = mostly about -30% to -49%; note: % is set by controls: 0 for no effect and ±100 for the full control effect
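Secreted IL-1B measured by AlphaLISA bead assay after 16 h compound exposure of THP-1 cells; compounds (final up to 57.5 uM) added 1 h before LPS (250 ng/mL) and ATP (1.25 mM) stimulation; lower signal means less secretion.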
Active calls of the source: *; ? = inconclusive; nt = no result shown; ! = repeats disagree. Unless noted, calls come from the whole dose curve; as a rule, active = well fitted inhibition curve with a large enough effect; inconclusive = small, poorly fitted or top-dose-only effect; inactive = flat fitted curve, though single readings scatter.

SMILES | D3 antag | D3 ag | DT40 TDP1 CPT | TDP1 cell noCPT | ClpP mod | IL-1B inflam inh
O=C(CCC(=O)c1ccc(F)cc1)Nc1cccc(S(=O)(=O)Nc2cccc(Cl)c2)c1 | 4 | 1 | 15µM* | 23µM* | -1% | 8
CCCC(CCC(=O)Nc1cccc([N+](=O)[O-])c1)C(=O)O (stereo unspecified) | 10 | -18 | 1% | 0% | nt | 5
CC1(C)CC2(CC(c3ccccc3F)c3cc(Cl)c(O)cc3O2)NC(=S)N1 (stereo unspecified) | -18 | -1 | 2.1µM* | 3.7µM* | nt | -4
Cc1cc(C(=O)COC(=O)c2ccc(Cl)c(S(N)(=O)=O)c2)c(C)n1C1CC1 | 16 | 5 | ? | ? | 2% | 7
COc1ccc(-c2csc3ncnc(N4CCN(c5ccccc5OC)CC4)c23)cc1 | 72 | 20 | ? | 18µM* | nt | ?
CCCCCN(C(=O)CCC(=O)OCc1ccccc1Cl)c1c(N)n(CCCC)c(=O)[nH]c1=O | 14 | -25 | ? | -18% | 1% | 0
O=C(NCCCOc1cccc(CN2CCCCC2)c1)c1ccc(Cl)c(Cl)c1 | -98* | -38 | 18µM* | 13µM* | 16µM* | ?
O=C(Cn1cnc([N+](=O)[O-])n1)N/N=C/c1ccc(O)cc1O | 5 | 14 | ? | 12µM* | nt | 150
O=C(O)c1ccccc1C(=O)Nc1cc(-c2ccccc2)[nH]n1 | -23 | -1 | 12% | -13% | -1% | 0
CC(=O)c1ccc(OCC(O)Cn2nnc3ccccc32)cc1 (stereo unspecified) | -21 | -10 | ? | -21% | -3% | 0
O=S(=O)(NCCc1csc(-c2cccnc2)n1)c1cccs1 | -16 | 3 | ? | ? | -22% | -13
CCOc1cc(/C=N/NC(=O)c2nn(C)cc2Br)ccc1OCc1ccccc1 | 33 | 21 | 15µM* | 10µM* | ? | 28
CCc1ccc(NC(=O)C2CCN(S(=O)(=O)c3ccc4c(c3)NC(=O)C(C)S4)CC2)cc1 (stereo unspecified) | 7 | 6 | 18µM* | ? | -1% | -10
COc1cccc(-c2csc(NC(=O)Nc3ccccc3)n2)c1 | 19 | -1 | 7.3µM* | 2.3µM* | -2% | -22
Cc1cc(C)c(NC(=O)Nc2ccccc2C)c(Cl)c1 | 10 | 5 | 4% | 11% | 0% | -15
CCOc1ccccc1NC(=O)Cn1nnc2sc3c(c2c1=O)CCC(C(C)(C)C)C3 (stereo unspecified) | nt | 6 | 15µM* | 5.2µM* | 2% | nt
[O-]/[N+](=C\c1ccccc1)c1ccccc1 | -7 | -14 | ? | ? | 0% | -1
Oc1ccc(Br)cc1-c1cc(-c2ccccc2)n[nH]1 | -18 | -6 | ? | ? | 1% | -2
O=C(O)CCc1ncc(C(F)(F)F)cc1Cl | 2 | -2 | -8% | -4% | -1% | -1
COc1ccc(-c2nsc(NC(=O)c3cccc(OC)c3)n2)cc1 | nt | 11 | ? | 21µM* | 9% | nt
O=C(CCC1CCCCC1)Nc1ccccc1-c1ccccc1 | 22 | -3 | -3% | -18% | -2% | 21
COc1ccc(C(=O)COC(=O)c2c(-c3ccccc3)noc2C)c(OC)c1 | 8 | 10 | 10% | ? | -6% | 21
CCOC(=O)C(C)Sc1nc(-c2cccs2)ccc1C#N (stereo unspecified) | 8 | 2 | ? | ? | 13µM* | 27
COc1ccc(S(=O)(=O)NCc2cccnc2)cc1C(=O)Nc1ccccc1 | -4 | 6 | 2% | -17% | -7% | 3
O=C1c2ccccc2C2(c3cc(C(F)(F)F)cc(C(F)(F)F)c3)NCCN12 (stereo unspecified) | 10 | 1 | ? | ? | 0% | -2
SMILES | D3 antag | D3 ag | DT40 TDP1 CPT | TDP1 cell noCPT | ClpP mod | IL-1B inflam inh
CCc1nn(CC(=O)Nc2ccc(C)c(F)c2)c(=O)c2cc3cc(C)ccc3n12 | nt | 8 | ? | ? | 4% | nt
CCOc1cc(/C=C/c2cc(C(=O)O)c3ccccc3n2)ccc1O | -26 | -4 | -3% | -8% | -5% | 0
COc1ccc2[nH]c3c(=O)n(CCCCC(=O)NCCC(C)C)c(=S)[nH]c3c2c1 | -7 | -2 | 15µM* | 21µM* | 8% | -5
O=C(N/N=C/c1ccc(O)c(O)c1O)/C(=C/c1ccc([N+](=O)[O-])cc1)NC(=O)c1ccccc1 | 0 | -4 | 4.6µM* | 5.8µM* | 1% | 20
CCCCNC(=O)C1(C)CCCCN1C(=O)c1cc(C#N)cs1 (stereo unspecified) | 14 | 7 | 0% | -3% | 1% | 29
O=C(C1CC(=O)N(C2CCCC2)C1)N1CCN(c2cccc(Cl)c2)CC1 (stereo unspecified) | -18 | -13 | 18µM* | 23µM* | -1% | 1
COc1ccc(OC)c(/C=C/C(=O)Nc2ccc(C(=O)OCCC(C)C)cc2)c1 | nt | 2 | 18µM* | 18µM* | 4% | nt
Cc1ccc(S(=O)(=O)NCc2ccc(C(=O)NC3CCC(O)CC3)cc2)cc1C (stereo unspecified) | 7 | 2 | -11% | -8% | -3% | -4
Cc1ccc(C)c(N2CCN(C(=O)c3ccc4c(=O)n(CCc5ccccc5)c(=O)[nH]c4c3)CC2)c1 | nt | 3 | 21µM* | 16µM* | -2% | nt
COC(=O)c1nc2n(n1)C(c1cc(OC)ccc1OC)C=C(c1ccc(Br)cc1)N2 (stereo unspecified) | nt | 3 | ? | ? | -2% | nt
Cc1ccc(S(=O)(=O)Nc2ccc3c(c2)CC(=O)N([C@H](C)CO)C[C@H](C)[C@H](CN(C)Cc2ccc4c(c2)OCO4)O3)cc1 | ? | -1 | 21µM* | 18µM* | -2% | 50
CCOc1ncccc1C(=O)OCC(=O)N(CC(C)C)c1c(N)n(Cc2ccccc2)c(=O)[nH]c1=O | 1 | 3 | -1% | -9% | nt | -15
COc1cc(Cl)c(C)cc1NC(=O)CCN1C(=O)NC(C)(C)C1=O | 6 | 6 | 18% | -7% | nt | 9
CS(=O)(=O)Nc1nnc(SCC(=O)N(c2ccccc2)c2ccccc2)s1 | -8 | -3 | 2% | -7% | -2% | 15
CCc1ccc(-n2nc3cc(C)c(NC(=O)c4cccc5ccccc45)cc3n2)cc1 | nt | 12 | 21µM* | ? | -10% | nt
COc1ccc(CN2CCC(n3nccc3NC(=O)C3CC3)CC2)cc1O | -9 | -7 | 9% | -5% | -3% | -11
COc1cccc(NC(=O)NCC2CCN(Cc3ccc(F)cc3)CC2)c1 | ? | -6 | -26% | -19% | -2% | -12
O=c1c2c(nc3c(-c4cccc(Br)c4)c[nH]n13)CCCC2 | -9 | -2 | 16µM* | -103% | -7% | -15
CCOC(=O)C1CCCN(Cc2ccc(OC)cc2OC)C1 (stereo unspecified) | -52* | -8 | -25% | -11% | 3% | -16
O=C(Cc1ccccc1)N/N=C/c1ccccc1OCc1ccc(Cl)cc1 | 1 | -3 | ? | ? | -2% | -20
CCc1nc2ccc(C(=O)N3CCN(c4cc(C)ccc4C)CC3)cc2nc1CC | 23 | 6 | ? | ? | ? | 16
Cc1oc(-c2cccc(Cl)c2)nc1CN1CCCC(C(=O)N2CCN(c3ccc(F)cc3)CC2)C1 (stereo unspecified) | nt | -14 | 7.3µM* | 9.2µM* | -4% | nt
COc1ccc(Nc2nnc(-c3ccc(C)c(S(=O)(=O)N4CCN(C)CC4)c3)c3ccccc23)cc1 | nt | -8 | ? | ? | 1% | nt
